# Assay results: PubChem BioAssay (NCI)
# This is part of a sample that, as a whole, favours compounds with a hit. Of some 79,000 tested, about 15% had one in any assay. Values without a mark were called inactive. The source made the active and inactive calls. No stated cut-off is given here; in the data, active means growth inhibition above about 70%; inactive means the rest.
# Legend:
# [1] = NCI Yeast Anticancer Drug Screen. Data for the rad50 strain (AID 155);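 further: 0% = growth of vehicle-only cultures of the same strain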; conditions: S. cerevisiae rad50 strain growth inhibition, hits give high values
# In short: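 DNA repair mutant yeast, compound exposure, growth read-out; inhibition is taken relative to vehicle.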
# [2] = NCI Yeast Anticancer Drug Screen. Data for the mec2-1 strain (AID 157); conditions: S. cerevisiae mec2-1 strain, hits give high values
# In short: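 Each compound was tested on mec2-1 yeast, a strain altered in DNA damage repair or cell cycle control. Growth inhibition is reported relative to vehicle.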
# [3] = NCI Yeast Anticancer Drug Screen. Data for the sgs1 mgt1 strain (AID 161);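 further: 0% = growth of cultures given vehicle only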; conditions: S. cerevisiae sgs1 mgt1 strain, hits give high values
# In short: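 Mutant yeast exposed to compound; growth scored against vehicle-only wells.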
# [4] = NCI Yeast Anticancer Drug Screen. Data for the cln2 rad14 strain (AID 165);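 further: 0% = growth equal to vehicle treated cultures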; conditions: S. cerevisiae cln2 rad14 strain, hits give high values
# In short: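 Test compounds were added to cln2 rad14 yeast cultures; inhibition of growth was then determined by comparison with vehicle treatment.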
# [5] = NCI Yeast Anticancer Drug Screen. Data for the bub3 strain (AID 167); conditions: S. cerevisiae bub3 mutant strain, hits give high values
# In short: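 In this screen, a yeast mutant lacking normal mitotic checkpoint function is challenged with compound. Relative growth versus vehicle gives the inhibition value.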
# [6] = NCI Yeast Anticancer Drug Screen. Data for the mlh1 rad18 strain (AID 175); conditions: S. cerevisiae mlh1 rad18 strain growth inhibition, hits give high values
# In short: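 Inhibition values reflect reduced growth of mutant yeast versus vehicle-treated controls following compound exposure; the mutations affect DNA damage repair.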
# [7] = at 5.0 µM (retest, dose inferred, filed as 0.5)
# [8] = at 50.0 µM (retest, dose inferred, filed as 5.0)
Compound,"growth inhibition [1, 7] [%]","growth inhibition [1, 8]",growth inhibition ([1]; at 50.0 µM),"growth inhibition [2, 7]","growth inhibition [2, 8]",growth inhibition ([2]; at 50.0 µM),"growth inhibition [3, 7] [%]","growth inhibition [3, 8]",growth inhibition ([3]; at 50.0 µM),"growth inhibition [4, 7] [%]","growth inhibition [4, 8]",growth inhibition ([4]; at 50.0 µM),"growth inhibition [5, 7]","growth inhibition [5, 8]",growth inhibition ([5]; at 50.0 µM),"growth inhibition [6, 7] [%]","growth inhibition [6, 8]",growth inhibition ([6]; at 50.0 µM)
NC(=O)SCC(=O)Nc1ccccc1,5,82% (active),86.5% (active),-1%,83% (active),67.9%,1,82% (active),87.8% (active),5,81% (active),80% (active),3%,83% (active),83.6% (active),3,87% (active),87.2% (active)
COC(C(=O)O)c1ccccc1 (centres undefined),-1,9%,75% (active),-1%,-3%,8.9%,-2,-2%,74.8% (active),1,-5%,-1.95%,-2%,1%,47.1%,-3,0%,79.5% (active)
CCN(CC)CCOc1ccc(C(O)(Cc2ccc(Cl)cc2)c2ccccc2)cc1 (centres undefined),39,90% (active),90.9% (active),35%,87% (active),83.8% (active),58,95% (active),97.5% (active),56,93% (active),98.3% (active),57%,89% (active),81.2% (active),51,89% (active),97.2% (active)
O=C(Nc1ccc(Cl)cc1)OCCOCCOC(=O)Nc1ccc(Cl)cc1,9,97% (active),95.8% (active),0%,97% (active),97% (active),25,93% (active),97.9% (active),6,97% (active),98.2% (active),-7%,97% (active),98.7% (active),4,96% (active),98% (active)
C[N+](C)(C)CCCCCCCCCCC(=O)N/N=C/c1ccc([N+](=O)[O-])o1,6,8%,9.85%,2%,7%,4.35%,6,18%,48.9%,2,2%,32.3%,0%,-3%,-3.85%,9,15%,64.6%
CCN(CC)c1ccc(NC(CC(O)c2ccccc2)c2ccccc2)cc1 (centres undefined),-14,1%,-24%,-3%,-1%,5.8%,-5,5%,-0.8%,-5,-3%,51.5%,-4%,2%,21.1%,-5,-7%,24.5%
COc1cc(OC)c(/C=C\c2ccnc3ccccc23)c(OC)c1,35,91% (active),81.6% (active),32%,93% (active),86.3% (active),26,96% (active),84.7% (active),19,55%,37.5%,22%,98% (active),35%,41,91% (active),-2.05%
CC1(C)CNCC(C)(OCc2ccccc2)C(=O)NC(C)(C)CNCC(C)(OCc2ccccc2)C(=O)N1 (centres undefined),-6,-19%,-1.9%,-15%,-8%,-3.4%,-8,7%,-20.9%,-15,-5%,31.5%,-10%,3%,-68.2%,-10,6%,-10.4%
CC1=C(C#N)C(=O)N(C)C(=O)C1(Cl)Cl,-2,-12%,-1.3%,0%,-2%,-8.1%,1,-3%,-7.45%,0,-12%,14.6%,3%,4%,5.05%,1,-3%,9.45%
CCOC(=O)C(=Cc1cccnc1C)C(=O)OCC,16,1%,70.9% (active),-3%,4%,51.7%,42,4%,60.7%,16,27%,45.9%,-31%,-14%,73.2% (active),-8,1%,57.7%
O=C1c2ccccc2C(=O)c2sc(Nc3cc(Cl)ccc3Cl)nc21,58,98% (active),82.3% (active),72% (active),99% (active),88.2% (active),67,99% (active),88.3% (active),52,97% (active),86.5% (active),87% (active),98% (active),83.8% (active),63,98% (active),90.5% (active)
FC(F)(F)c1ccccc1NC(=S)SCc1ccc(Cl)cc1,3,53%,97% (active),-2%,95% (active),97.2% (active),1,94% (active),99.2% (active),-3,69%,98.5% (active),14%,90% (active),97.4% (active),-3,83% (active),99.2% (active)
Cc1ccc2c(c1)C1C(CC2)C2C(=O)OC(=O)C2C2CCc3ccc(C)cc3C21 (centres undefined),35,97% (active),35.4%,21%,98% (active),14.3%,6,99% (active),1.35%,20,90% (active),0.4%,19%,97% (active),10.3%,29,98% (active),38.4%
c1ccc(CC[n+]2csc3ccccc32)cc1,-2,73% (active),57%,0%,84% (active),50.5%,-2,81% (active),36.3%,-8,35%,31.8%,0%,90% (active),63.8%,-2,83% (active),54.6%
CC(C)N=C(NC(C)C)SCCCCCCSC(=NC(C)C)NC(C)C,2,-2%,12.3%,-1%,1%,-17.2%,-7,1%,2.4%,-6,-1%,76.2% (active),3%,-2%,-16.2%,-1,-5%,6.9%
CCN(CC)CCCCCCNc1cc(C)cc2ccc(C)nc12,8,59%,65.8%,0%,22%,45.7%,11,58%,39.1%,0,36%,8.2%,7%,62%,79.7% (active),21,40%,47.5%
CCOC(=O)c1ccc(-n2c(C)nc3ccc(Br)cc3c2=O)cc1,-4,-6%,53%,-1%,-7%,61.6%,-4,-7%,40%,0,-6%,64.5%,1%,-1%,77.6% (active),-2,-6%,74.8% (active)
Cc1ccc(S(=O)(=O)OC(COC(=O)c2ccc([N+](=O)[O-])cc2)C2OC(C)(C)OC2C(SCc2ccccc2)SCc2ccccc2)cc1 (centres undefined),4,10%,96.8% (active),5%,1%,86.5% (active),-1,5%,95.5% (active),2,8%,39.2%,17%,23%,89% (active),6,-2%,93.7% (active)
